Rows were chosen to be rich in hits. Some 3.3% of all compounds tested hit in one or more screens of this group.
AmpC inh no detg = inhibitors of E. coli AmpC beta-lactamase without detergent; Potency, µM (highest dose often 57.1 µM), without a hit: top-dose activity change, negative = inhibition, usual class: inhibitors; 330,000 tested, 0.52% active; AmpC nitrocefin hydrolysis, absorbance 480 nm, 0.0001% Triton;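 further: plate controls were no compound for no effect and no enzyme for full effect; nearly all actives have a fitted effect of over 20% in size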
Target sequence (P00811 whole entry, looked up): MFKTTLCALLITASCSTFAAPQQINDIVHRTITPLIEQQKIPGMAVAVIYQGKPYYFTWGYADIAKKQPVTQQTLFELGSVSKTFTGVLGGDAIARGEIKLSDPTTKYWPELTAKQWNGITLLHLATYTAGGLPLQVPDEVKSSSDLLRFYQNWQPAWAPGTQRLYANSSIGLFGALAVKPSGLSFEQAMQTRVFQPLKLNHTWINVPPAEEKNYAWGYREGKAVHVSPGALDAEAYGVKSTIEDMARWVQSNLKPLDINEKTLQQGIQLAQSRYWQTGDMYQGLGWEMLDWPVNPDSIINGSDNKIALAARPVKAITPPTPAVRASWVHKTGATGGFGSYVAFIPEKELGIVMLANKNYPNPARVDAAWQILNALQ
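AmpC (5.3 nM in the dispensed reagent) in 20 mM phosphate pH 7.0 with 0.01% (detergent screen) or 0.0001% Triton X-100 was preincubated with compounds for 15 min at room temperature. Nitrocefin was then added from an 800 uM solution, and hydrolysis was followed at 480 nm.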
AmpC inh detg = AmpC beta-lactamase inhibition with detergent present; AmpC hydrolysis of nitrocefin, absorbance 480 nm, 0.01% Triton; Potency, µM (titrated, usually from 114 µM), for inactives: top-dose activity change, negative = inhibition, hits mostly inhibitors; 370,000 tested, 0.041% active; AID 485294;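 further: 0% = no-compound wells and -100% = no-enzyme wells; nearly all actives have a fitted effect of over 25% in size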
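20 mM phosphate pH 7.0 + 0.01% (detergent screen) or 0.0001% Triton X-100; 5.3 nM AmpC reagent; cpd preinc 15 min RT; nitrocefin (800 uM stock) to start; A480 q20 s × 4 min; Activity was normalised to no-enzyme and no-compound control wells.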
Sm TGR block = blocks Schistosoma mansoni thioredoxin glutathione reductase; purified TGR, DTNB reduction, TNB absorbance 405 nm; 360,000 tested, 3% active; AID 485364; Q962Y6; Potency, µM (doses to about 114 µM), inactives show at the highest dose activity change, negative = inhibition, usual class: inhibitors; further: nearly all actives have a fitted effect of over 60% in size
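Kinetic colorimetric format: TGR-catalysed, NADPH-driven DTNB reduction monitored via TNB absorbance. Enzyme dispensed at 20 nM; compound exposure 15 min at room temperature before reaction start.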
* hit, by the source's call; [ ] = remark or other dose. The call rests on the fitted dose curve; in most records, active means well fitted curve in the direction sought with a large enough effect; inconclusive means small, poorly fitted or top-dose-only effect, or another doubt; inactive means no such curve, though single readings can be large; an effect the other way counts as inactive or inconclusive. Unless noted, on the % scale 0 is the no-effect control and ±100 the full control effect; potency means the concentration at half of the fitted maximal effect.

Results for C/C=C\C=C/C(=O)Nc1cccc(C2=NOC3(C2)C[C@@H](C(N)=O)N(C(=O)C2(C)CC2)C3)c1 (some centres not stated) ?
AmpC inh no detg: 46.1%; AmpC inh detg: -0.3%; Sm TGR block: 1.78µM*

How did O=C(OCC(=O)N1CCN(C(=O)c2ccco2)CC1)c1cc(S(=O)(=O)Nc2ccc(Cl)cc2)ccc1O do in these assays?
AmpC inh no detg: -0.9%; AmpC inh detg: 2.9%; Sm TGR block: 44.7µM*

How did CC(Oc1ccccc1F)c1nnc(SCC(=O)c2c(N)n(C3CC3)c(=O)[nH]c2=O)o1 (configuration not stated) do in these assays?
AmpC inh no detg: -11.9%; AmpC inh detg: -1.5%; Sm TGR block: -10.9%

What do the screens show for `CC(C)c1cc(C(=O)NCc2ccccc2)no1`?
AmpC inh detg: 14.1%; Sm TGR block: 11.3%

What do the screens show for `Cc1ccc2oc(=O)c3cnn(CC(=O)Nc4ccc(Br)cc4C)c3c2c1`?
AmpC inh detg: 1.3%; Sm TGR block: -0.3%

What do the screens show for `Cc1ccc(C(=O)CNc2ccc(C)c(Cl)c2)cc1`?
AmpC inh no detg: -19.6%; AmpC inh detg: -18.8%; Sm TGR block: 1.1%

How did COc1ccc(NC(=O)c2ccc(-c3ccc(C)c4ccccc34)o2)cc1 do in these assays?
AmpC inh no detg: -28.8%; AmpC inh detg: inconclusive; Sm TGR block: 44.7µM*

Results for NC(=S)N/N=C/c1ccc(-c2ccc([N+](=O)[O-])cc2)o1 ?
AmpC inh no detg: -19.7%[11.4 µM]; AmpC inh detg: inconclusive; Sm TGR block: 28.2µM*

What do the screens show for `CCOc1ccc(C(=O)/C=C/c2ccc(OC)c(OC)c2)cc1`?
AmpC inh no detg: 65.7%; AmpC inh detg: -3.7%

How did Cc1cc(C)c(S(=O)(=O)NCCc2ccccc2)c(C)c1 do in these assays?
AmpC inh no detg: -19.0%; AmpC inh detg: -5.6%; Sm TGR block: 1.0%[57.1 µM]

What do the screens show for `Cc1ccc(/C=C/C(=O)c2ccc([N+](=O)[O-])o2)cc1`?
AmpC inh no detg: -11.5%; AmpC inh detg: -10.5%; Sm TGR block: 14.1µM*

Results for CCCC1(C(=O)OC)NC(c2ccco2)C2C(=O)N(c3ccc(C)cc3)C(=O)C21 (configuration not stated) ?
AmpC inh no detg: 3.8%; AmpC inh detg: 5.5%; Sm TGR block: -28.0%

What do the screens show for `O=C(O)c1cccnc1SC1CC(=O)N(c2ccc(OC(F)F)cc2)C1=O` (configuration not stated)?
AmpC inh no detg: -14.6%; AmpC inh detg: 9.8%; Sm TGR block: 44.7µM*

Results for Cc1ccc(C(=O)N2c3nc(-c4ccco4)nn3C3(CCCCC3)[C@@H]3CCCC[C@@H]32)cc1 ?
AmpC inh detg: 16.9%; Sm TGR block: 11.2µM*

What do the screens show for `CCc1cccc(NS(=O)(=O)c2csc(C(N)=O)c2)c1`?
AmpC inh no detg: -33.2%; AmpC inh detg: -7.9%; Sm TGR block: -4.7%

Results for CCC(=O)Nc1cccc(NC(=O)c2ccc3c(c2)OCO3)c1 ?
AmpC inh no detg: 0.141µM*; AmpC inh detg: 1.9%; Sm TGR block: 3.9%

Results for COc1cc(/C=C2\COC/C(=C\c3ccc(O)c(OC)c3)C2=O)ccc1O ?
AmpC inh no detg: -55.1%; AmpC inh detg: -3.3%; Sm TGR block: 50.1µM*

How did O=C(CC1C(=O)OCCN1Cc1ccccc1)Nc1cccc(C(F)(F)F)c1 (configuration not stated) do in these assays?
AmpC inh detg: -4.0%; Sm TGR block: inconclusive

How did Cc1ccc(C2C(C(=O)c3cc4ccccc4o3)=C(O)C(=O)N2CCN2CCOCC2)o1 (configuration not stated) do in these assays?
AmpC inh no detg: inconclusive; AmpC inh detg: 1.8%; Sm TGR block: 22.4µM*

How did Cc1cccc(CN2CCN(C(=O)CCl)CC2)c1 do in these assays?
AmpC inh no detg: -10.5%; AmpC inh detg: 1.2%; Sm TGR block: 35.5µM*

What do the screens show for `CCCCn1c(N)c(N(CC(C)C)C(=O)c2ccc(S(=O)(=O)N3CCC(C)CC3)cc2)c(=O)[nH]c1=O`?
AmpC inh no detg: -18.0%; AmpC inh detg: -2.3%; Sm TGR block: -3.2%

How did CC1=C/C(=C(/c2ccc(O)c(C)c2)c2ccccc2S(=O)(=O)O)C=CC1=O do in these assays?
AmpC inh no detg: -15.4%; AmpC inh detg: -0.5%; Sm TGR block: -24.8%

What do the screens show for `COc1ccc(OC)c(NC(=O)C2CCC(CNc3c(N4CCOCC4)c(=O)c3=O)CC2)c1` (configuration not stated)?
AmpC inh no detg: 6.2%; AmpC inh detg: 5.6%; Sm TGR block: -8.0%

What do the screens show for `N#Cc1ccc(OC(=O)c2cc(-c3ccc4c(c3)OCCO4)on2)cc1`?
AmpC inh detg: 9.3%; Sm TGR block: 1.4%

What do the screens show for `CCCCN(Cc1cccs1)S(=O)(=O)c1cc(-c2cc(C)no2)ccc1C`?
AmpC inh detg: -7.8%; Sm TGR block: -3.2%

Results for CCNC(=O)COc1ccc(/C=C2\COc3ccccc3C2=O)cc1OC ?
AmpC inh no detg: 112.0%; AmpC inh detg: -7.6%; Sm TGR block: 39.8µM*

How did Cc1ccc(C(=O)Nc2ccon2)cc1S(=O)(=O)N1CCCC1 do in these assays?
AmpC inh no detg: -16.8%; AmpC inh detg: -3.3%; Sm TGR block: 4.1%

Results for CC(C)CCc1noc(CN2CCC(CCN3CCCC3=O)CC2)n1 ?
AmpC inh no detg: -1.5%; AmpC inh detg: -9.1%; Sm TGR block: -1.5%

How did CN(Cc1ccccc1)C(=O)C(C(=O)c1ccc(F)cc1)n1cc(Cl)ccc1=O (configuration not stated) do in these assays?
AmpC inh no detg: 15.7%; AmpC inh detg: -7.4%; Sm TGR block: -1.3%

How did Cc1ccc(/C=C/C(=O)N2CCN(Cc3ccccc3)CC2)o1 do in these assays?
AmpC inh no detg: 50.0%; AmpC inh detg: -10.0%; Sm TGR block: 14.1µM*

How did CCN1C/C(=C/c2ccc(OC)c(O)c2)C(=O)/C(=C/c2ccc(OC)c(O)c2)C1 do in these assays?
AmpC inh no detg: -11.2%; AmpC inh detg: -11.2%; Sm TGR block: -0.7%

What do the screens show for `COc1ccc(N(CC(=O)NC2CCCC2)C(=O)Cn2nnc(-c3ccc(OC)c(OC)c3)n2)c(OC)c1`?
AmpC inh no detg: 103.5%; AmpC inh detg: -7.3%; Sm TGR block: -1.1%

Results for CCC(C)NC(=O)c1ccc(CS(=O)(=O)Cc2ccc(Cl)cc2)o1 (configuration not stated) ?
AmpC inh no detg: -1.6%; AmpC inh detg: inconclusive; Sm TGR block: -29.7%

What do the screens show for `CCOc1ccccc1NC(=O)C(OC(=O)c1ccc(NC(=O)CC#N)cc1)c1ccccc1` (configuration not stated)?
AmpC inh no detg: 7.94µM*; AmpC inh detg: -12.2%; Sm TGR block: -1.2%

What do the screens show for `O=C(/C=C/c1ccc(Br)cc1)NC(=S)Nc1ccc(S(=O)(=O)Nc2nccs2)cc1`?
AmpC inh no detg: -14.4%; AmpC inh detg: inconclusive; Sm TGR block: 1.6%

How did COc1ccc(Nc2ncnc3c2c(C)c(C)n3CCCN(C)C)cc1 do in these assays?
AmpC inh no detg: 21.3%; AmpC inh detg: -2.8%; Sm TGR block: 5.6%

What do the screens show for `COc1ccc(C(=O)/C(=C\c2ccco2)N2C=CC=CC2=C(C#N)C#N)cc1`?
AmpC inh no detg: -36.7%; AmpC inh detg: -0.5%; Sm TGR block: inconclusive

Results for Cc1onc(-c2ccccc2Cl)c1NC(=O)NCc1cccs1 ?
AmpC inh no detg: -1.6%; AmpC inh detg: 4.0%; Sm TGR block: 0.6%

What do the screens show for `COc1ccc2nc(-c3ccco3)c(-c3ccco3)nc2c1`?
AmpC inh no detg: -19.6%; AmpC inh detg: inconclusive; Sm TGR block: 3.55µM*

What do the screens show for `Cc1cccc(N2CC(C(=O)OCC(=O)c3ccc(OC(=O)c4cccs4)cc3)CC2=O)c1C` (configuration not stated)?
AmpC inh no detg: 3.1%; AmpC inh detg: inconclusive; Sm TGR block: 0.0%

Bioassay records (PubChem)
